# Laboratory results reported in PMC12136788.
# Changes are numbered by the printed parent chain. Over roughly 5,800 sequences, “enrichment r” has its median near 0.68; the highest 2% begin near 11. The list comes from a sample in which the highest values are over-represented; it also holds similar and randomly drawn sequences.
# T1: UNK ZnF1-6 (called full-length) (human, UniProt Q9C0B0 30-357)
# T1 sequence: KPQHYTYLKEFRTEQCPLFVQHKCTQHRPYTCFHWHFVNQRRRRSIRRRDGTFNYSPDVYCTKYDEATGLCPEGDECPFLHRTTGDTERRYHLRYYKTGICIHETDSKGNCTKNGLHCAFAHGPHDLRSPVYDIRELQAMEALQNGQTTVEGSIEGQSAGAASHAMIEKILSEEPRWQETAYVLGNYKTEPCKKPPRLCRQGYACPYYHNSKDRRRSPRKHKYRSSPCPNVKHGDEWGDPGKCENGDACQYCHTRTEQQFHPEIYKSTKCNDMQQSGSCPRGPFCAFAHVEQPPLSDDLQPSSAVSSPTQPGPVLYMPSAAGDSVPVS
# B1: chr5:172042892:172042993:-|3pUTR|ENSG00000072786|msi1|FALSE|unique (ssRNA)
# RNA: GGGAGUUCUACAGUCCGACGAUCGAUUCUCCCGCUUCAACCUUGAGUAGCUGGGACGACAGAUACAUGCUACUGCACCCAGCUAGGUUAAGGUUCUGUAUACUCUGUCUUUCUAAAGCAAUUCCCUGGAAAUUUUCUCAACAUCAACAGAGGAUUGAGCAUCA
# B2: chr12:85264020:85264122:+|3pUTR|ENSG00000133640|unk|FALSE|unique (ssRNA)
# RNA: GGGAGUUCUACAGUCCGACGAUCCAUAGUAUUUCAGUUACUUUCCACAGCUGUGUUGCUCAAUAAUAGCAUCCAGUGAACUUUAGUAUUUUUUUGUUUUUCCUGUAUUUUAUUAAAAUAUUUCAUCUAGAGAUAACUGAAGUGCAACAGAGGAUUGAGCAUCA
# B3: chr1:32196422:32196614:+|3pUTR|ENSG00000084652|msi1|FALSE|unique (ssRNA)
# RNA: GGGAGUUCUACAGUCCGACGAUCACAGUUGUUUCUGUGUCCUGUUCUACCCCCACUCCAGUACAUAACUACUAUGUACUGUGUAGAGCCAUUCUAUAUGCUGAAUGUUCUGCUGUUGCAAACUUGCCAGGGUAUUAGCCAGUGCAACAGAGGAUUGAGCAUCA
# B4: chr17:67075675:67075776:-|3pUTR|ENSG00000198265|unk|FALSE|unique (ssRNA)
# RNA: GGGAGUUCUACAGUCCGACGAUCAUUCCUUAUUUCCAUAGCCAGUCAAGGAUUCUAACGCUGCUUCCAUCUGAUACUCUUCUUAGAUUCUGCAUCAAAUGCUUAUUUUGACUUACAACAAGCUUACUCUUCCUCAGCAUUACACAACAGAGGAUUGAGCAUCA
# B5: chr8:41543231:41543332:+|3pUTR|ENSG00000147536|msi1|total|mutant (ssRNA)
# RNA: GGGAGUUCUACAGUCCGACGAUCAAACCAUUAUUAAAUUUCCAUUCUGCAGCAGAAGGCACCUCUGGACGGCUCCCGGCUUGCCGUUUAAUGAAGUAUGUGCUCCCUGCUGUUAACCCGCAGCCCUCCCCAACUCUCCAGCAGCAACAGAGGAUUGAGCAUCA
# B6: chr6:53267885:53267986:-|3pUTR|ENSG00000012660|msi1_unk|FALSE|overlapping (ssRNA)
# RNA: GGGAGUUCUACAGUCCGACGAUCUUUAAUGUAAAUCUAAUAGUACUUGUAAUUUCUUUCUGCUUAGAAUCUAAAGAUGUGUUUAGAACCUCUUGUUUAAAAAUAAUAGACUGCUUAUCAUAAAAUCACAUCUCACACAUUUGACAACAGAGGAUUGAGCAUCA
# B7: chr3:97755980:97756081:+|3pUTR|ENSG00000080224|unk|FALSE|unique (ssRNA)
# RNA: GGGAGUUCUACAGUCCGACGAUCUAAUUAAAAAUCUCUUUCCUACCUUUAGUAAUUUGUAGGAUGAACUGUAUGCAUUUAGAUAGAAAUUGCUUUUGUUAAAUUUACAUUUAAACACAUCUUCAUUCACUUAGAGAAGCCAUACAACAGAGGAUUGAGCAUCA
# B8: ENSG00000070961:be:win_5101|3pUTR|ENSG00000070961|bound_else_gene|NA|bound_elsewhere_windowed (ssRNA)
# RNA: GGGAGUUCUACAGUCCGACGAUCAUGACCACCAUUGUCUUUGAUACAUUUAUUUUAAUUCUUAAGUGGCCAAAUAACAGAUUAGGUAAAAUGAGAUUACAUGAAAAGGUUCUAAAAUGAUAUAUUUAGAUGCAAUAAUUAACCCAACAGAGGAUUGAGCAUCA
# B9: chr3:31636526:31636632:+|3pUTR|ENSG00000163527|unk|FALSE|unique (ssRNA)
# RNA: GGGAGUUCUACAGUCCGACGAUCCAAAAUGUGAUGAGAGCUUCUUGAACCGGUAAACUAGUACAGGUCUGAGAAAGACAUAUUAGAAGAAUCAUUAUACUUCCUUGAAUUAUAUUUAUUUUCAUGUUUCUCUAAUGCAAAGAACAACAGAGGAUUGAGCAUCA
# B10: chr19:33301014:33301115:-|3pUTR|ENSG00000245848|unk|FALSE|unique (ssRNA)
# RNA: GGGAGUUCUACAGUCCGACGAUCUCCCUGCGAGGAGGGGAGAAUUCUUGGGGCUGAGCUGGGAGCCCGGCAACUCUAGUAUUUAGGAUAACCUUGUGCCUUGGAAAUGCAAACUCACCGCUCCAAUGCCUACUGAGUAGGGGGCAACAGAGGAUUGAGCAUCA
# B11: chr4:138171397:138171528:-|3pUTR|ENSG00000151012|msi1|FALSE|unique (ssRNA)
# RNA: GGGAGUUCUACAGUCCGACGAUCAUUAUGGCAAAGAGGAGAGAAAGAAAUUUAUUUUACAUUGACAUUGCAUUGCUUCCCCUUAGAUACCAAUUUAGAUAACAAACACUCAUGCUUUAAUGGAUUAUACCCAGAGCACUUUGACAACAGAGGAUUGAGCAUCA
# B12: chr15:78283234:78283431:-|three_prime_utr|ENSG00000140395|control|control|control (ssRNA)
# RNA: GGGAGUUCUACAGUCCGACGAUCUCUCCAGGCUUAUGCUGCAAAGAGAAUGUACGGAUUGAUCAUGACAUUCCUUACCUUCUUAGGCUUGUUUAAAAGAAAUAUAGCAUUUAUUGUAGCAAAGACUUAAAUUUUGUAGAUACACAACAGAGGAUUGAGCAUCA
# B13: ENSG00000176244:stop:overlap|stop_codon|ENSG00000176244|stop_codon|NA|stop_codon (ssRNA)
# RNA: GGGAGUUCUACAGUCCGACGAUCAAGAUGCGACGAGUGCCUAUAUUUCUAAAGCAAAGGAGCUGAUAGAAAAAUACGGAAUUUAGAAUACAGCAUAUGAGGAAUUUUUCCUUUUGAAGACUUCCAAAUGCUAUCAUGACCUAACAACAGAGGAUUGAGCAUCA
# B14: chr8:41543231:41543332:+|3pUTR|ENSG00000147536|msi1|FALSE|unique (ssRNA)
# RNA: B5 RNA with C83U, C84A
# B15: chr3:62294137:62294238:+|3pUTR|ENSG00000144724|msi1|FALSE|unique (ssRNA)
# RNA: GGGAGUUCUACAGUCCGACGAUCUGAGACCCUUUAGUUAUUCUCCAUUAAUGCUUCUUAGUUUGUAAUACCAUACCUCACAGUAGGUAGAAGAAUGAAAACUUCUGCAGGUGUGUAAUUUUGAAACUAGUCCUCUAAAAAUUCCAACAGAGGAUUGAGCAUCA
# B16: chr4:138171397:138171528:-|3pUTR|ENSG00000151012|msi1|total|mutant (ssRNA)
# RNA: B11 RNA with U83C, A84C, U95C, A96C
# B17: chr16:70160055:70160156:+|3pUTR|ENSG00000090857|msi1|total|mutant (ssRNA)
# RNA: GGGAGUUCUACAGUCCGACGAUCUUGUGCUCACCACGAAGGAUGGUCUCUGCCUUCUCUUGUCGGUGUAUGCCAUCUGAACCCCGGAACACAAAGUAUAUUGGCCUCAAACGGAGACCCAGGGUUGCCAGUUUUCCGUGGGCCCAACAGAGGAUUGAGCAUCA
# B18: chr12:68660398:68660499:+|3pUTR|ENSG00000127314|msi1|FALSE|unique (ssRNA)
# RNA: GGGAGUUCUACAGUCCGACGAUCUUGAGGUGGCCAAAUGUAAACUAAAAGCCUUAAUUAAAGUGGUGCAAUUUUGUAUAACUUAGCAUCAGUAGUUCAAUAAAUUUGGAUUGCCAUGCAAGGGCUUGCAUUAUAAUUACUUGCCAACAGAGGAUUGAGCAUCA
# B19: chr4:186588032:186588133:-|3pUTR|ENSG00000083857|msi1|FALSE|unique (ssRNA)
# RNA: GGGAGUUCUACAGUCCGACGAUCUUUUUUUACUAUAACCAGGGUUUCAUUCUGUCUUUUUCCACUGAAGUGUGACAUUUUGUUAGUACAUUUCAGUGUAGUCAUUCAUUUCUAGCUGUACAUAGGAUGAAGGAGAGAUCAGAUCAACAGAGGAUUGAGCAUCA
# B20: chr1:225496770:225496921:-|3pUTR|ENSG00000154380|msi1|FALSE|unique (ssRNA)
# RNA: GGGAGUUCUACAGUCCGACGAUCUUUUUUAAUUGCAGACAGUAAUGCAUGUCACACUAAUAUGUAGUGGCCUUUUCAAGGCCUAGUCCCAGGGAAAACAUUUUGUAGAGUAUAGGGGAGUGGGAGGAAGGGGAGGAAUAAUUUCAACAGAGGAUUGAGCAUCA
# B21: chr13:45969211:45969312:-|CDS|ENSG00000123200|unk|FALSE|unique (ssRNA)
# RNA: GGGAGUUCUACAGUCCGACGAUCGUCCCUGACCGUACAGAGGUGACAGAAGCAGAGCAUACUGCCACCGCCACGACUCCUGGUAGUACCCCUUCUCCUCUAUCUUCUCUUCUUCCUCCUCCACCGCCUGUGGCUACUGCCACUCAACAGAGGAUUGAGCAUCA
# B22: ENSG00000107863:be:win_5851|CDS_3pUTR|ENSG00000107863|bound_else_gene|NA|bound_elsewhere_windowed (ssRNA)
# RNA: GGGAGUUCUACAGUCCGACGAUCAAAGCAGAGUUUCAUCCCUGUCUUUAAACUGGGGGUAUGUCCACUCUAGCAAGUAAAAAAACUACUGUUACACGUUCCAGUAACUCUGUCAAUAUUUUCUUGUAUCAGAAUUGUUAUUAUCAACAGAGGAUUGAGCAUCA
# Target: T1, UNK ZnF1-6 (called full-length)
# Experiment: nsRBNS (natural sequence RNA bind-n-seq); RBNS binding buffer (assumed for nsRBNS): 25 mM Tris pH 7.5, 150 mM KCl, 3 mM MgCl2, 0.01% Triton X-100, 500 ug/ml BSA, 20 U/ml SUPERase-In, 4 C; UNK is unkempt and MSI1 is Musashi-1; names of the RNAs are library labels; protein concentration not given here; high values mean tight binding
row,Binder,binding signal [enrichment R]
1,B1,0.494
2,B2,10
3,B3,0.631
4,B4,1.05
5,B5,1.48
6,B6,10.2
7,B7,10.1
8,B8,3.73
9,B9,1.21
10,B10,4.16
11,B11,73.9
12,B12,13.8
13,B13,0.808
14,B14,11.4
15,B15,16.2
16,B16,0.489
17,B17,0.469
18,B18,0.685
19,B19,1.31
20,B20,7.59
21,B21,1.84
22,B22,0.426
